# From PubChem BioAssay (NCATS)
# Several values for one entry are separate records, joined by “and”; a condition that tells them apart may be missing. Equal entries are not always repeated. Unmarked numbers belong to inactive results. Records with an inconclusive call do not appear. Activity calls are given as the source filed them. The call rests on the fitted dose curve; in most records, active means well fitted curve in the direction sought with a large enough effect; inconclusive means small, poorly fitted or top-dose-only effect, or another doubt; inactive means no such curve, though single readings can be large; an effect the other way counts as inactive or inconclusive.
# Biological target: Tyrosine-protein kinase Yes (Homo sapiens) (UniProt P07947)
# Assay: qHTS for small molecule inhibitors of Yes1 kinase: Primary Screen (AID 686947); further: nearly all actives have a fitted effect of over 60% in size; further: potency means the concentration at half of the fitted maximal effect;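 on activity change, negative = inhibition: plate controls were DMSO with enzyme for no effect and no-enzyme DMSO wells for full effect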
# Settings: Yes1 kinase biochemical qHTS inhibition; series mostly up to 76.9 µM; activity change, negative = inhibition: at the top concentration
# How it was run: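 ADP-Glo luminescence readout; final 4 nM Yes1, 0.1 mM ATP, 0.3 mg/mL poly(E4Y), Tris pH 7.5, MgCl2, DTT, Brij-35. 20 min compound preincubation, 60 min reaction at RT. Normalized to DMSO wells with and without enzyme.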
# Sequence of Tyrosine-protein kinase Yes (Homo sapiens) (P07947 whole entry, looked up): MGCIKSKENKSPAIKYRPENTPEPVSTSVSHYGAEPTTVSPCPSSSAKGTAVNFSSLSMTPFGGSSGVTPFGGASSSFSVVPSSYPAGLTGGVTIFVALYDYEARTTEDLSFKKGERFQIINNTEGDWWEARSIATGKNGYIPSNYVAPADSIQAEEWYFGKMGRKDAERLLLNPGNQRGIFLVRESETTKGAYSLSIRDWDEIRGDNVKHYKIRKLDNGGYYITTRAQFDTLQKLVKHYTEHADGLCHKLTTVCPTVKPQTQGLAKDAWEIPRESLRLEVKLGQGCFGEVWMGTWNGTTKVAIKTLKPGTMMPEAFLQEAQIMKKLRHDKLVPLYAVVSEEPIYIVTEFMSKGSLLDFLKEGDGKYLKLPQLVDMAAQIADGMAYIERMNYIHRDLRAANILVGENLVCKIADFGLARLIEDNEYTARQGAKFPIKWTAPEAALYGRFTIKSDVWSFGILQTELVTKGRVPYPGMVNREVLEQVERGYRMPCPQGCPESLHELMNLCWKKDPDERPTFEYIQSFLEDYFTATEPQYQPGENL
SMILES,Potency,"activity change, negative = inhibition [%]"
COc1ccc(-c2coc3ncnc(N)c23)cc1,11.6 µM (active),–
CC1=C(C(=O)Nc2ccc3n[nH]c(C)c3c2)C(c2ccc(C(F)(F)F)cc2)CC(=O)N1 (stereo not given),6.54 µM (active),–
CCS(=O)(=O)c1ccc(OC)c(Nc2nccc(N(C)c3ccc4c(C)[nH]nc4c3)n2)c1,0.0519 µM (active),–
O=C(Nc1n[nH]c2nc(-c3ccc(O)cc3)c(Br)cc12)C1CC1,1.64 µM (active),–
CNC(=O)c1cncc(C=Cc2c(Cl)cccc2Cl)c1,0.823 µM (active),–
CS(=O)(=O)Nc1ccc(-c2cc(-c3ccccc3)cc(C(N)=O)c2N)cc1,13 µM (active),–
CN(C)C(=O)OC1CNC(C#Cc2cc3ncnc(Nc4ccc(OCc5cccc(F)c5)c(Cl)c4)c3s2)C1 (stereo not given),8.23 µM (active) and 7.33 µM (active),–
COC(=O)c1ccc2c(c1)/C(=C/c1cc(Br)c(O)c(Br)c1)C(=O)N2,0.733 µM (active),–
NC(=O)CCc1ccccc1Oc1nccc(-c2c(-c3ccc(F)cc3)ncn2C2CCNCC2)n1,–,-22.8
Nc1nccc(-c2c(-c3ccc(F)cc3)ncn2C2CCC(O)CC2)n1 (stereo not given),0.733 µM (active),–

# Test system: not listed separately
# Assay: qHTS for small molecule inhibitors of Yes1 kinase: Counter Assay (AID 686950);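 further: no kinase present so only ADP-Glo detection of a fixed ADP amount is tested; luminescence from ADP-Glo reporting ADP in a fixed ATP and ADP mixture; 0% = DMSO wells with ATP plus ADP and -100% = ATP-only wells without ADP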
# Settings: series mostly up to 76.9 µM; activity change, negative = inhibition: at the top concentration
# How it was run: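 Enzyme-free ADP-Glo interference check: compounds were preincubated 20 min in buffer, then an ATP/ADP mix (0.08 mM ATP, 0.02 mM ADP final) was added for 60 min at room temperature before two-step ADP-Glo luminescence detection.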
SMILES,"activity change, negative = inhibition [%]",outcome
COc1ccc(-c2coc3ncnc(N)c23)cc1,12.8,–
CCc1nccc2c1nc(-c1nonc1N)n2CC,4.09,–
CC1=C(C(=O)Nc2ccc3[nH]ncc3c2)C(c2ccc(F)cc2)N=C(c2ccc(C(F)(F)F)nc2)N1 (stereo not given),0.65,–
CS(=O)(=O)CCNCc1nc(-c2ccc3ncnc(Nc4ccc(OCc5cccc(C(F)(F)F)c5)cc4)c3c2)cs1,3.91,–
CC1=C(C(=O)Nc2ccc3n[nH]c(C)c3c2)C(c2ccc(C(F)(F)F)cc2)CC(=O)N1 (stereo not given),0.628,–
COc1cc(N2CCN(C(C)C)CC2)ccc1Nc1nc(Nc2ccc(F)cc2C(N)=O)c2cc[nH]c2n1,258,–
O=C1NC(=O)C(c2ccccc2Cl)=C1Nc1cc(Cl)c(O)c(Cl)c1,-1.75,–
COc1ccc2cc(-c3c(-c4ccncc4)nc(-c4ccc(S(C)=O)cc4)n3C)ccc2c1 (stereo not given),-0.218,–
O=C(Nc1n[nH]c2nnc(-c3cccnc3)cc12)C1CC1,7.05,–
Fc1cccc(COc2ccc(Nc3ncnc4cc(-c5ccc[nH]5)sc34)cc2Cl)c1,1.31,–
c1ccc(Nc2ncc(-c3ccccc3)o2)cc1,-2.5,–
COc1ccccc1C1=C(Nc2ccccc2)C(=O)NC1=O,-2.08,–
CCN1CCC(CC(=O)Nc2n[nH]c3nnc(-c4cccc(F)c4F)cc23)CC1,2.67,–
CCS(=O)(=O)c1ccc(OC)c(Nc2nccc(N(C)c3ccc4c(C)[nH]nc4c3)n2)c1,2.9,–
CCCN1CCC=C(c2ccc(Nc3nc(Nc4ccccc4C(N)=O)c4cc[nH]c4n3)c(C)c2)C1,323,–
O=C(Nc1n[nH]c2nc(-c3ccc(O)cc3)c(Br)cc12)C1CC1,0.879,–
Fc1ccc(-c2ncn(C3CCNCC3)c2-c2ccnc(Oc3ccc(Cl)cc3)n2)cc1,-4.64,–
O=S(=O)(CCNCc1ccc(-c2ccc3ncnc(Nc4ccc(OCc5cccc(F)c5)c(Cl)c4)c3c2)o1)c1ccccc1,7.85,–
c1cnn2ncc(-c3ccnc(NCCCN4CCOCC4)n3)c2c1,1.83,–
c1cnn2ncc(-c3ccnc(Nc4ccc5c(c4)OCCO5)n3)c2c1,-1.82,–

SMILES,"activity change, negative = inhibition [%]",outcome
CNC(=O)c1cncc(C=Cc2c(Cl)cccc2Cl)c1,3.75,–
CC(=O)NCc1cccc(C#Cc2cncnc2Nc2ccc(OCc3cccc(F)c3)c(Cl)c2)c1,-1.46,–
CCN1CCC(C(=O)Nc2n[nH]c3nnc(-c4cccc(F)c4F)cc23)CC1,1.59,–
CS(=O)(=O)Nc1ccc(-c2cc(-c3ccccc3)cc(C(N)=O)c2N)cc1,6.07,–
CN(C)C(=O)OC1CNC(C#Cc2cc3ncnc(Nc4ccc(OCc5cccc(F)c5)c(Cl)c4)c3s2)C1 (stereo not given),–,inactive
O=S(=O)(CCOCc1ccc(-c2ccc3ncnc(Nc4ccc(OCc5cccc(F)c5)c(Cl)c4)c3c2)o1)c1ccccc1,0.528,–
N#Cc1cccc(Nc2nccc(-c3cnn4ncccc34)n2)c1,6.09,–
COC(=O)c1ccc2c(c1)/C(=C/c1cc(Br)c(O)c(Br)c1)C(=O)N2,36.9,–
Fc1ccc(-c2ncn(CCCN3CCOCC3)c2-c2ccncc2)cc1,-2.87,–
Fc1ccc(-c2c(-c3ccncc3)nc3n2CCS3)cc1,0.28,–
CCc1nn2ncccc2c1-c1ccnc(NC2CC2)n1,12.6,–
O=C(Nc1n[nH]c2cc(-c3ccc(F)cc3)ccc12)C1CC1,4.33,–
c1cc(-c2cnn3nc(N4CCOCC4)ccc23)nc(NC2CC2)n1,1.81,–
Fc1ccc(Oc2nccc(-c3c(-c4ccc(F)cc4)ncn3C3CCNCC3)n2)cc1,-2.18,–
CC(Oc1cc(-n2cnc3ccc(OCC(O)CO)cc32)sc1C(N)=O)c1ccccc1Cl (stereo not given),-0.118,–
COc1ccccc1Oc1nccc(-c2c(-c3ccc(F)cc3)ncn2C2CCNCC2)n1,-1.76,–
Cc1cccc2c(N=Nc3ccc(S(N)(=O)=O)cc3)c(O)[nH]c12,0.144,–
Fc1cccc(COc2ccc(Nc3ncnc4sc(-c5cccs5)cc34)cc2Cl)c1,1.37,–
NC(=O)CCc1ccccc1Oc1nccc(-c2c(-c3ccc(F)cc3)ncn2C2CCNCC2)n1,1.78,–
Nc1nccc(-c2c(-c3ccc(F)cc3)ncn2C2CCC(O)CC2)n1 (stereo not given),1.35,–
